mHtt clearance: mutant huntingtin protein clearance; HeLa Exon1htt(103Q)mCFP, aggregate imaging; zero = plate's median compound well; inhibition, % at 1.5 µM; 47,000 compounds, 0.42% hits; AID 853;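 active = inhibition of aggregate fluorescence above about 70%, also judged a hit by eye on the cell image, limit read from the data, passing the limit was not always enough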;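 note: cells exposed to compound for three days before fixation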
WNV protease inh: inhibitors of West Nile virus NS2B-NS3 protease; P06935; WNV NS2B-NS3 protease, fluorogenic substrate Ex360/Em465; hits give low values; z-score (test concentration not listed); 65,000 compounds, 0.18% hits; in the data active = z-score below about -3
D1 allo mod: D1 dopamine receptor (human) allosteric modulation; 58,000 compounds, 5.9% hits; B-score at 10 µM; HEK293 D1, CRE-luciferase, dopamine EC30 potentiation; actives deviate in either direction; P21728;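 active = luminescence count or its row- and column-corrected plate score outside the 99.7% band of the plate's sample wells, on either side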
Target sequence (P21728 whole entry, looked up): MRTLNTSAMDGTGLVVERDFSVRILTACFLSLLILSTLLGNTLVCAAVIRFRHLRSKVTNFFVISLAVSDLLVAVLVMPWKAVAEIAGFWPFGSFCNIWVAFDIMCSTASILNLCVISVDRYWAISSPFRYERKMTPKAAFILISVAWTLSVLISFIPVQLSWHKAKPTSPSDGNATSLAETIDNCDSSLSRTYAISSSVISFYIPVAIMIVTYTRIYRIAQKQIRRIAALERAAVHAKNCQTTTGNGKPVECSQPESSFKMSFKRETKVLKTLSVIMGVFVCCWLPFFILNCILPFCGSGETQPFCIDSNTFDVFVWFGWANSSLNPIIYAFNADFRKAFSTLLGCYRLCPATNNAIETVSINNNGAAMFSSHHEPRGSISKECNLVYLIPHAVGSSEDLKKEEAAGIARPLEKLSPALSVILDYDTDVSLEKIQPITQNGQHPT
M1 agonist: M1 muscarinic receptor agonism; B-score at 10 µM; CHO-M1 cells, Fluo-4 calcium fluorescence, agonist mode; hits give high values; 64,000 compounds, 3% hits;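 active = fluorescence rise, raw or as B-score row- and column-corrected plate score, outside the 99.7% band of its plate's samples, either direction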
M1 antag: antagonists of rat M1 muscarinic receptor. 64,000 compounds, 3.4% hits. AID 628. P08482. B-score at 10 µM. CHO-M1 cells, Fluo-4 calcium, ACh EC80 antagonist mode; hits give low values;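 active = calcium fluorescence response, raw or row-and-column corrected B-score, differing from the plate sample mean either way at a set confidence level, mostly lower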
M1 antag conf: M1 muscarinic receptor (rat) antagonism, confirmed. shares compounds with M1 antag. CHO-M1 cells, Fluo-4 calcium, ACh EC80 antagonism; hits give low values. calcium response (max-min fluorescence) at 10 µM. 1,700 compounds, 43% hits;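 active = calcium response below the same-plate mean of wells given acetylcholine alone at its 80%-effect dose, minus 3 SD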
mGluR4 antag: mGluR4 (human) activity, M1 antagonist secondary assay | 1,700 compounds, 0.9% hits | fluorescence response (max-min) at 10 µM | shares compounds with M1 antag | CHO-mGluR4 calcium flux, Fluo-4 fluorescence, glutamate EC80; hits give low values;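 active = fluorescence response below the plate's average for near-maximal glutamate wells, less 3 SD of those wells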;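 note: raw unnormalized fluorescence span taken in the window right after glutamate addition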
Of the large screens only hits and unclear results are named; the others gave an inactive call (follow-up assays come after a bar, where shown). In the library only some 8.9% were active in any assay of this set; here they are far more common.

CN1CCN(C2=C(Cl)C(=O)N(Cc3ccccc3)C2=O)CC1	M1 antag -5.64 | M1 antag conf 226 | mGluR4 antag inactive
CCOC(=O)N1CCN(C(=O)CN(c2ccc(C)cc2)S(=O)(=O)c2c(C)noc2C)CC1	M1 antag -1.12 (no result: mHtt clearance) | M1 antag conf inactive | mGluR4 antag inactive
O=C(CN1C(=O)NC2(CCCc3ccccc32)C1=O)N1CCc2ccccc2C1 (stereo not given)	none (no result: mHtt clearance)
Cc1cc(C(=O)NCCCn2ccnc2)sc1-c1ccccc1	M1 antag -3.33 (no result: mHtt clearance) | M1 antag conf inactive | mGluR4 antag inactive
Cc1ccc(N(CC(=O)N2CC(=O)Nc3ccccc32)S(=O)(=O)c2ccc3c(c2)OCCO3)cc1	none (no result: WNV protease inh, D1 allo mod)
COc1ccc(C2(O)CCN(CCCCOc3ccccc3)CC2)cc1	M1 antag -2.55 | M1 antag conf 477 | mGluR4 antag inactive
CCOC(=O)N1CCC(N2CC34C=CC(O3)C(C(=O)Nc3ccc(OCC)cc3)C4C2=O)CC1 (stereo not given)	none (no result: D1 allo mod)
COc1cc(NC(=O)c2c(F)c(F)c(F)c(F)c2F)c(OC)cc1Cl	M1 antag -2.93 (no result: mHtt clearance) | M1 antag conf inactive | mGluR4 antag 148
COc1ccc(S(=O)(=O)N(CC(=O)O)Cc2ccccc2)cc1OC	M1 antag -17.8 (no result: mHtt clearance) | M1 antag conf inactive | mGluR4 antag inactive
O=C(Nc1nc(-c2ccc(S(=O)(=O)N3CCCC3)cc2)cs1)C1COc2ccccc2O1 (stereo not given)	M1 antag -8.68 | M1 antag conf inactive | mGluR4 antag inactive
O=c1cc(-c2ccccc2Cl)c2c([nH]1)CCC2	none (no result: mHtt clearance)
CCOC(=O)CN1C(=O)C(CC)Oc2ccc(Cl)cc21 (stereo not given)	M1 antag -3.62 | M1 antag conf inactive | mGluR4 antag inactive
COc1ccccc1C1CC(=O)Nc2cc3c(cc21)OCCO3 (stereo not given)	mHtt clearance inconclusive
CCOC(=O)N1CCN(c2ncnc3c2oc2nc(CC(C)C)c4c(c23)CCC4)CC1	none (no result: mHtt clearance)
CCOC(=O)C(NC(C)=O)C(OC(C)=O)c1cccc(N(CCO)CCO)c1 (stereo not given)	none (no result: mHtt clearance)
CCC(=O)Nc1ccc(S(=O)(=O)Nc2cccnc2)cc1	none
N#CC1=C2SCN(c3ccccc3)CN2C(=O)CC1c1cccs1 (stereo not given)	M1 antag -3.65 | M1 antag conf inactive | mGluR4 antag inactive
CC12CCC(C(=O)Nc3ncc([N+](=O)[O-])s3)(OC1=O)C2(C)C (stereo not given)	none (no result: WNV protease inh, D1 allo mod, M1 agonist, M1 antag)
O=C1CC(N2CCC(c3nc4ccccc4o3)CC2)C(=O)N1c1ccc(Cl)cc1 (stereo not given)	none
COc1ccc(-c2noc(-c3ccccc3C(=O)Nc3cccnc3)n2)cc1OC	none
Cc1cccc(NC(=O)c2sc(NC(=O)c3ccco3)c(C#N)c2C)c1C	M1 antag -2.5 | M1 antag conf inactive | mGluR4 antag inactive
CCN(CCCNC(=O)c1c(C)cc(=O)oc1C)c1ccccc1	M1 antag -3.9 (no result: mHtt clearance) | M1 antag conf inactive | mGluR4 antag inactive
CCOC(=O)c1nnn(-c2nonc2NC(C)=O)c1C	M1 antag -0.9 | M1 antag conf 574 | mGluR4 antag inactive
Cc1ccc(OCCSc2nnc(NC(=O)c3ccco3)s2)cc1	M1 antag -3.6 (no result: mHtt clearance) | M1 antag conf inactive | mGluR4 antag inactive
CN(C)c1ncnc2c1NC1=C(S2)C(=NCCCC(=O)O)CC(C)(C)C1	none (no result: WNV protease inh, D1 allo mod, M1 agonist, M1 antag)
COc1cccc(-c2nc(CS(=O)CC(=O)NCc3ccccc3)c(C)o2)c1 (stereo not given)	none (no result: mHtt clearance)
COc1cccc(CNc2nc3ccccc3n2CCN2CCCCC2)c1	M1 antag -4.3 (no result: mHtt clearance) | M1 antag conf inactive | mGluR4 antag inactive
CCn1cnc2c1c(=O)n(CC(=O)N1CCc3ccccc31)c(=O)n2Cc1ccccc1	none (no result: mHtt clearance)
Cc1cc2c(=O)n(NC(N)=O)c(C)nc2s1	none (no result: mHtt clearance)
COC(=O)C1CSc2[nH]c(=O)sc2C1c1ccc(OC)c(OC)c1 (stereo not given)	none (no result: WNV protease inh, D1 allo mod, M1 agonist, M1 antag)
CC1CCc2cc(F)ccc2N1C(=O)CSc1nnc(-c2cccs2)n1C (stereo not given)	M1 antag -6.13 (no result: mHtt clearance) | M1 antag conf inactive | mGluR4 antag inactive
COc1ccc(-c2nn(C)c(=O)c3ccccc23)cc1CNS(C)(=O)=O	none (no result: mHtt clearance)
Cc1ccc2c(=O)c(CN(C)C3CCN(C)CC3)c(C)[nH]c2c1C	none (no result: mHtt clearance)

Bioassay records as filed in PubChem BioAssay.
